Results published in PubChem BioAssay (NCATS).

test: qHTS profiling for inhibitors of Plasmodium falciparum (DD2) proliferation (AID 743323); conditions: lower = more inhibition; at 28.7 µM (top of the series) unless noted
Method in brief: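 P. falciparum Dd2-infected erythrocytes (0.3% parasitemia, 2.5% hematocrit) exposed 72 h at 37 C, 5% CO2. Lysis with SYBR Green, overnight at room temperature, fluorescence 485/535 nm; normalized to 0.29 uM artemisinin and DMSO.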

| Structure (SMILES) | activity, percent of control |
| --- | --- |
| CC(CNC1CCCCC1)OC(=O)c1ccccc1 (stereo not given) | 61.4% [at 9.63 µM] |
| O=C1C(=O)c2ccccc2C(O)=C1C1CCC(c2ccc(Cl)cc2)CC1 (stereo not given) | 3.7% |
| C[N+]1(C)CCC(=C(c2ccccc2)c2ccccc2)CC1 | 22.2% [at 18.4 µM] |
| CNCCCCOc1ccccc1Cc1ccccc1 | 31.1% |

test: qHTS profiling for inhibitors of Plasmodium falciparum (HB3) proliferation (AID 743324); conditions: Plasmodium falciparum HB3 blood-stage proliferation; at 28.7 µM (top of the series) unless noted;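 further: 100% = DMSO vehicle wells and 0% = artemisinin-treated control wells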
Method in brief: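 SYBR Green fluorescence (485 ex/535 em) of lysed cultures, incubated overnight at room temperature in the dark, quantifies parasite DNA. Infected erythrocytes at 0.3% parasitemia and 2.5% hematocrit were exposed 72 h; values normalized to DMSO and 0.29 uM artemisinin controls.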

| Structure (SMILES) | remaining proliferation (% of control), lower = more inhibition |
| --- | --- |
| CC(CNC1CCCCC1)OC(=O)c1ccccc1 (stereo not given) | 111% [at 9.63 µM] |
| O=C1C(=O)c2ccccc2C(O)=C1C1CCC(c2ccc(Cl)cc2)CC1 (stereo not given) | 1.19% |
| CNCCCCOc1ccccc1Cc1ccccc1 | 42.9% |

test: qHTS profiling of the MIPE4 collection as inhibitors of Plasmodium falciparum (3D7) proliferation (AID 743344);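 further: scaled between DMSO vehicle wells and 0.29 µM artemisinin as full inhibition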; conditions: P. falciparum 3D7 in erythrocytes, SYBR Green DNA fluorescence, 72 h; at 28.5 µM (top of the series)
Description: Plasmodium falciparum is a virulent malarial parasite that kills 1-2 million people worldwide each year. Transmitted by mosquitoes, the sporozoite form of the parasite enters the blood stream to infect hepatocytes, where they become merozoites that infect red blood cells (erythrocytes). Within erythrocytes, merozoites begin a […] cycle of growth and division, after which the parasite is released to infect new red blood cells. Gametocytes, which form within erythrocytes as well, circulate in the bloodstream and are ingested by the mosquito, thereby completing the life cycle. To profile malarial isolates for differential chemical responses and to identify inhibitors of malarial growth, an assay that measures P. falciparum growth and replication within erythrocytes was employed. This assay uses a DNA binding fluorescent dye (SYBR Green) to detect parasite DNA following cell lysis. Because mature erythrocytes lack DNA, only Plasmodium-derived DNA is detected.
The SYBR Green viability assay was adapted from a method described previously (Plouffe et al., 2008). For screening 3 ul culture medium was dispensed into 1536 well black clear bottom plates (Aurora Biotechnologies) using a Multidrop Combi (Thermo Fisher Scientific Inc.), 23 nL compounds in DMSO were added by a pin tool (Kalypsys), and 5 ul of erythrocytes infected with P. falciparum (0.3% parasitemia, 2.5% hematocrit final concentration) were added. The plates were incubated at 37 C in a humidified incubator in 5% CO2 for 72 h, and 2 ul lysis buffer (20 mM Tris HCl, 10 mM EDTA, 0.16% saponin, 1.6% triton X, 10X SYBR Green I supplied as 10,000X […] by Invitrogen) was added to each well. […] The following morning, fluorescence intensity at 485(14) nm excitation and 535(25) nm emission wavelengths was measured on an EnVision (Perkin Elmer) plate reader. Plate reads were normalized relative to the control inhibitor (0.29 uM artemisinin) and vehicle (DMSO) wells present on each plate and then corrected by an algorithm using vehicle-only control plates at the beginning and end of the compound plate stack.

| Structure (SMILES) | parasite growth, % of DMSO control |
| --- | --- |
| O=C1C(=O)c2ccccc2C(O)=C1C1CCC(c2ccc(Cl)cc2)CC1 (stereo not given) | 9.11% |
| CCOC(=O)Nc1ccc2c(c1)N(C(=O)CCN1CCOCC1)c1ccccc1S2 | 47.5% |
| NS(=O)(=O)Cc1noc2ccccc12 | 102% |
